# Assay results as given in PubChem BioAssay AID777 (Sanford-Burnham Center for Chemical Genomics, 2007).
# Screen size: about 96,000 compounds; about 19,000 (20%) were called active.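 How the source made its calls: active means blocking of liver enzyme CYP2C9 beyond about 50% at 5 µM (limit read from the data); inactive means the rest.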 The list is a sample of the results.
# Target: Cytochrome P450 2C9 (Homo sapiens) (UniProt P11712)
# Assay: blockers of cytochrome P450 2C9 activity – biochemical, luminescence, ADME assay, primary screen (AID 777)
# Conditions: CYP2C9 Supersomes, luciferin-H conversion, at 5 µM, hits give high values
# Sequence of Cytochrome P450 2C9 (Homo sapiens) (P11712 whole entry, looked up): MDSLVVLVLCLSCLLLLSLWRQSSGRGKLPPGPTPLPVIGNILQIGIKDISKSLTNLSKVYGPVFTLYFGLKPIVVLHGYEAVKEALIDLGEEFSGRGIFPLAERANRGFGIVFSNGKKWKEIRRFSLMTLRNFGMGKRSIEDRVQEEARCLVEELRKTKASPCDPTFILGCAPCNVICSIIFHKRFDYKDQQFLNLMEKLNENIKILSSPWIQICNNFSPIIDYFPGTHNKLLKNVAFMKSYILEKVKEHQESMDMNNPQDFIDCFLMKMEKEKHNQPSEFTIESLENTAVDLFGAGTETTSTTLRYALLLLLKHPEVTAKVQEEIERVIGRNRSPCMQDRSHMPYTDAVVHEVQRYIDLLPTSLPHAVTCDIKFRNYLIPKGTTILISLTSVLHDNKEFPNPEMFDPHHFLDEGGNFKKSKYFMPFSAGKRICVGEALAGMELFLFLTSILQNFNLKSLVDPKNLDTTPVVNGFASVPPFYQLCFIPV
row,SMILES,inhibition
1,CC(Oc1ccc(-c2ccccc2)c(F)c1)c1ccn(S(=O)(=O)c2cccc3ccccc23)n1 (stereo not drawn),76.9% (active)
2,Oc1c(C=Nc2cccc3nsnc23)ccc2ccccc12,-15.3% (inactive)
3,C=CCn1c(N)c(S(=O)(=O)c2cccs2)c2nc3ccccc3nc21,86.3% (active)
4,Cc1cccc(N(CC(=O)N2CCOCC2)S(C)(=O)=O)c1,3.8% (inactive)
5,Cc1cccc(-n2c(N)cc(=O)nc2SC(C)C(=O)NC2CCCCC2)c1 (stereo not drawn),27.7% (inactive)
6,CCOc1ccc(NCCC(=O)c2ccc3c(c2)OCO3)cc1,63.8% (active)
7,N#Cc1cccc(CSc2nnc(CCCO)n2-c2ccccc2)c1,11.5% (inactive)
8,O=C(c1cccnc1NCc1ccccc1)N1CCOCC1,4% (inactive)
9,CCCNc1ncnc2sc(C)c(C)c12,8.4% (inactive)
10,CN(C)S(=O)(=O)c1ccc(Oc2ccc(S(=O)(=O)N(C)C)cc2)cc1,13.3% (inactive)
11,COc1ccc(CC(=O)Nc2ccc3c(c2)CCC3)cc1S(=O)(=O)N1CCOCC1,59.8% (active)
12,Cc1nc(NC(CC(C)C)C(=O)O)c2nc(C)oc2n1 (stereo not drawn),15.1% (inactive)
13,Cc1ccccc1NC(=O)c1ccccc1,0.6% (inactive)
14,O=C(CCS(=O)(=O)Cc1ccccc1F)NCCCN1CCCCC1,-0.3% (inactive)
15,Cc1ccc2c(c1)C(O)(CC(=O)c1cccnc1)C(=O)N2 (stereo not drawn),8.4% (inactive)
16,CNC(=O)c1ccc2nc(NC(C)=O)sc2c1,21.5% (inactive)
17,Cc1nc2ccc(S(=O)(=O)NC(C(=O)N3CCCCCC3)C(C)C)cc2s1 (stereo not drawn),26.6% (inactive)
18,Cc1ccccc1NC(=S)Nc1cccc([N+](=O)[O-])c1,22.3% (inactive)
19,O=C(CCc1ccccc1)NCc1cccnc1,15.7% (inactive)
20,CCCn1c(SCC(=O)N2CCc3ccccc32)nnc1-c1ccncc1,45.9% (inactive)
21,O=C(CSc1nc(C2CC2)nc2ccccc12)Nc1ccc2c(c1)OCCO2,40.1% (inactive)

row,SMILES,inhibition
1,O=C(CCCC(=O)N(CC(=O)NC1CCCC1)Cc1ccccc1Cl)Nc1ccccn1,77.3% (active)
2,Cc1cccc(CCNS(=O)(=O)c2ccc(S(=O)(=O)NC3CCCC3)cc2)c1,65.4% (active)
3,COc1c(Cl)cc(C(=O)Nc2ccc(Cl)cn2)cc1Cl,-12.2% (inactive)
4,O=C(Nc1ccc2sc3ccccc3c(=O)c2c1)c1ccccc1Cl,-9% (inactive)
5,Cc1ccc(S(=O)(=O)NCc2nc3ccccc3c(=O)n2N)cc1,-7.2% (inactive)
6,CC(C)C(=O)OCC(=O)Nc1ccc2c(c1)CCC2,-0.6% (inactive)
7,O=C(Nc1ccon1)c1cccc(Cl)c1,17.5% (inactive)
8,COc1ccccc1OCc1nc2ccccc2s1,51.7% (active)
9,O=C(c1cc2c(s1)CCC2)N1CCN(c2ccccc2)CC1,54.4% (active)
10,COc1ccc(N2C(=O)C3CCCN3C2c2cc(OC)c(OC)cc2OC)cc1 (stereo not drawn),-1.9% (inactive)
11,CC(C)COC(=O)C1C2C=CC3(CN(C(C)c4ccc(Br)cc4)C(=O)C13)O2 (stereo not drawn),9.2% (inactive)
12,Cc1ccc(C(=O)NNC(=O)c2cc3cc4ccccc4nc3s2)cc1,6.6% (inactive)
13,COc1ccc2ccccc2c1CNCc1ccccn1,-4.5% (inactive)
14,Cc1nc2nc(CSc3nc4ccccc4s3)cc(=O)n2[nH]1,60.1% (active)
15,Fc1ccc2[nH]c3c(N4CCSCC4)ncnc3c2c1,60.5% (active)
16,Cc1cc(=O)oc(C)c1C(=O)Nc1cnc2ccccc2c1,10.5% (inactive)
17,O=C(CCN1C(=O)c2ccccc2C1=O)Nc1cccc(F)c1,28.8% (inactive)
18,CC(C)(C)Oc1ncc(Br)c(OC(C)(C)C)n1,-16.6% (inactive)
19,COc1ccc(S(=O)(=O)NC2(C(F)(F)F)N=C3SCCN3C2=O)cc1 (stereo not drawn),-5.2% (inactive)
20,CCSC(C)CC1C/C(=N/O)c2c(C)noc2C1 (stereo not drawn),61.3% (active)
21,O=C(CSc1ccccc1)Nc1ccc(NC(=O)c2ccco2)cc1,42.7% (inactive)

row,SMILES,inhibition
1,Cc1ccc(S(=O)(=O)N2CCC(C(=O)NCC3CCCO3)CC2)cc1 (stereo not drawn),-9.7% (inactive)
2,CC(=O)Nc1ccc(S(=O)(=O)N2CCN(CCCOc3cc(C)ccc3C)CC2)cc1,83.6% (active)
3,O=S(=O)(NCC1CCCO1)c1ccc2ccccc2c1 (stereo not drawn),-199% (inactive)
4,Cn1nc([N+](=O)[O-])nc1Sc1ccc(C(C)(C)C)cc1,12.1% (inactive)
5,COc1ccc([N+](=O)[O-])cc1NC(=O)CCc1ccccc1,-65.9% (inactive)
6,O=C(NNS(=O)(=O)c1ccc(Cl)cc1)C1CCN(Cc2ccccc2)CC1,16.1% (inactive)
7,CNC(=O)/C(=C\C=C\c1ccccc1)NC(=O)c1ccc([N+](=O)[O-])cc1,22.2% (inactive)
8,CCCCNC(=O)C1CCCNC1=O (stereo not drawn),-10.4% (inactive)
9,CN(C)c1ccnc2sc3c(=O)n(Cc4ccccc4)cnc3c12,49.6% (inactive)
10,OC(COCCC12CC3CC(CC(C3)C1)C2)CN1CCCCC1 (stereo not drawn),3.4% (inactive)
11,O=C(OC1CCOC1=O)c1ccc(-c2nc3ccccc3s2)s1 (stereo not drawn),4.9% (inactive)
12,COc1ccc(S(=O)(=O)N(CCCN2CCCC2=O)Cc2cc3c(C)ccc(C)c3[nH]c2=O)cc1,85.6% (active)
13,Cc1cc(C)nc(N(C#N)CC(=O)Nc2ccccc2)n1,7.1% (inactive)
14,Cc1[nH]n(-c2ccc([N+](=O)[O-])cc2)c(=O)c1C=NCCN1CCN(C(=O)c2ccccc2F)CC1,16.8% (inactive)
15,CCCC1CC(C)(C(=O)Cn2[nH]c(=O)ccc2=O)OC1=O (stereo not drawn),-20.1% (inactive)
16,COC(=O)[C@H](C(C)C)n1c(C)c(C(C)=O)c(C(C)=O)c1C,7% (inactive)
17,O=C(Nc1ccccc1)OCc1cn(-c2ccc(Cl)cc2)nn1,41.6% (inactive)
18,O=S(=O)(c1cnccc1N1CCN(/N=C/c2ccc(Br)cc2)CC1)N1CCCCC1,-9.2% (inactive)
19,COc1ccc(NC(=S)N2N=CCC2c2ccccc2)cc1 (stereo not drawn),10.8% (inactive)
20,CCc1c(C)nc(N2CCN(Cc3ccccc3)CC2)[nH]c1=O,10.1% (inactive)
21,Cc1cc2c(=O)n(C)c(SCC(=O)c3cc4ccccc4o3)nc2s1,95.9% (active)
